Experimental data published in PubChem BioAssay AID2284339 (EPA ToxCast).
Values joined by “and” are separate entries in the source; they are usually repeats but may differ in a detail not shown here. Equal values may be shown once. Active and inactive are the calls of the source. Rule for the calls: active = hit-call score of the fitted dose curve at least 0.9, where 1 is the maximum; inactive = score below 0.9.

The molecules below were run on NCBI gene 100038242 (assay: CCTE_GLTED_xDIO3: CCTE's Xenopus Iodothyronine Deiodinase Type 3 (xDIO3) Inhibition Assay, Great Lakes Toxicology and Ecology Division (GLTED) Lab).
Description: CCTE_GLTED_xDIO3 is a cell-free, single-readout assay designed to test the inhibitory activity of chemicals toward Xenopus (frog) iodothyronine Deiodinase Type 3 (DIO3) enzyme. Enzyme is incubated in presence of test chemical for 3 hours during which uninhibited enzyme liberates free iodide from substrate. Free iodide is measured in a second step using the Sandell-Kolthoff method.CCTE_GLTED_xDIO3 is the assay component measured from the CCTE_GLTED_xDIO assay. It is designed to make measurements of enzyme activity, a form of enzyme reporter, as detected with absorbance signals by spectrophotometry.Data from the assay component CCTE_GLTED_xDIO3 was analyzed at the assay endpoint CCTE_GLTED_xDIO3 in the positive analysis fitting direction relative to DMSO as the negative control and baseline of activity. Using a type of enzyme reporter, loss-of-signal activity can be used to understand deiodinase Type 3 activity. To generalize the intended target to other relatable targets, this assay endpoint is annotated to the 'deiodinase' intended target family, where the subfamily is 'deiodinase Type 3'.
[…]

Structure (SMILES) | AC50
O=C(O)C(F)(F)C(F)(F)C(F)(F)C(F)(F)C(F)(F)C(F)(F)C(F)(F)C(F)(F)C(F)(F)C(F)(F)F | 27.7 µM (active)
C=CC(=O)OCC(F)(F)C(F)F | 19.8 µM (active)
COC(=O)C(F)(F)C(F)(F)OC(F)(C(F)(F)F)C(F)(F)OC(F)=C(F)F (stereo not given) | 7.65 µM (active)
O=C(O)C(F)(F)C(F)(F)C(F)(F)C(F)(F)C(F)(F)C(F)(F)C(F)(F)C(F)(F)C(F)(F)F | 147 µM (active)
O=S(=O)(O)C(F)(F)C(F)(F)C(F)(F)C(F)(F)C(F)(F)C(F)(F)C(F)(F)C(F)(F)F | 142 µM (active) and 160 µM (active)
